Screening data (PubChem)
hcDAF12 agonist: H. contortus DAF-12 activation, primary screen. HEK293 hcDAF-12 lit1-tk-luc reporter, luminescence; 0% DMSO, 100% Δ7-dafachronic acid. activation, % at 6.8 µM. 1.4% of 370,000 active. AID 652067;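 active = activation above the mean of all tested compounds plus 3 SD, cut at about 5.5% in these data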
ssDAF12 agonist: S. stercoralis DAF-12 activation, primary screen | 1% of 370,000 active | activation, % at 6.8 µM | HEK293 ssDAF-12/GRIP1 lit1-tk-luc reporter, luminescence; % of 3 µM dafachronic acid response;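 active = activation above the mean over all tested compounds plus 3 SD, cut at about 0.9% in these data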
SMARCA2 activ: increases SMARCA2 function in MMTV reporter cells | MG213 cells, MMTV-luciferase reporter, dexamethasone, overnight | activation, % at 9.1 µM | 1% of 370,000 active | AID 652017; in the data active = activation above about 7.8%
DAX1 inh-1: inhibits human nuclear receptor DAX1 | 0.99% of 340,000 active | AID 504766 | inhibition, % at 6.75 µM | HEK293 Gal4-DAX1 luciferase reporter, luminescence | P51843;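 active = inhibition above the mean over all tested compounds plus 3 SD, cut at about 4.2% in these data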;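 also: inhibition shows as a rise in luminescence from relieved DAX1 repression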
Target sequence (P51843 207-470 limits assumed): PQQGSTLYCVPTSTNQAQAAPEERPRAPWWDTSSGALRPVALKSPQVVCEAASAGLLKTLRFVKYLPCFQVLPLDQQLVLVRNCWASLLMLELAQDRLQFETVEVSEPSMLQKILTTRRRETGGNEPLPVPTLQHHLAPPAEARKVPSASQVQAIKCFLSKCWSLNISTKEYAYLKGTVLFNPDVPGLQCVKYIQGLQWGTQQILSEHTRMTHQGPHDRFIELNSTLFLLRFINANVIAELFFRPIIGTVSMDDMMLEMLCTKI
DAX1 inh-2: inhibitors of DAX1 repression of SF-1 activated StAR promoter. AID 652010. HEK293T StAR-luciferase reporter, SF-1/DAX-1 repression relief. inhibition, % at 6.8 µM. 1.1% of 370,000 active;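 active = inhibition above the mean over all tested compounds plus 3 SD, cut at about 3.6% in these data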;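 also: higher inhibition means more luminescence from relief of DAX-1 repression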
hgDAF12 agonist: activates the H. glycines DAF-12 receptor ligand-binding domain; HEK293 GAL4-hgDAF12 UAS-luciferase reporter, agonist luminescence; normalized to butyrate control; activation, % at 6.8 µM; 1.8% of 370,000 active; AID 687014;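 active = activation above a cutoff set at the mean of all screened compounds plus 3 SD, cut at about 10% in these data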
Hits are given with their value; i = inactive; nt = no result given. Hits are enriched below; roughly 4.8% of the tested compounds scored in any of these assays.

SMILES	hcDAF12 agonist	ssDAF12 agonist	SMARCA2 activ	DAX1 inh-1	DAX1 inh-2	hgDAF12 agonist
CCCCCCn1c(Br)nc2c1c(=O)n(C)c(=O)n2C	i	1.0	i	i	i	i
N/C(=N\OC(=O)c1cc(Cl)ccc1Cl)c1cccnc1	6.3	i	i	i	i	i
Nc1nnn(-c2ccccc2)c1-c1ccccc1	i	i	i	4.6	i	i
O=c1[nH]c(-c2ccc3c(c2)OCO3)nc2c1sc(=S)n2-c1ccccc1	i	1.0	i	i	i	i
Cc1ccccc1C(=O)Oc1ccccc1N1C(=O)C2CC=CCC2C1=O (stereo not given)	i	i	i	i	i	i
O=C(CSc1nnc(Cc2ccccc2)o1)NC1CC2CCC1C2 (stereo not given)	i	i	i	i	i	i
COC(=O)C1=C(C)N(Cc2cccc(C(F)(F)F)c2)C(=NCc2ccc3c(c2)OCO3)NC1c1ccc(Cl)cc1 (stereo not given)	i	i	i	nt	i	i
O=Cc1ccccc1OCc1ccc2c(c1)OCO2	i	i	i	4.5	i	i
O=C(Cn1nc(-c2ccccc2)c2ccccc21)Oc1ccccc1	i	i	nt	nt	nt	i
O=C(CCSc1ccccc1Cl)Nc1cccc([N+](=O)[O-])c1	i	i	i	i	i	10.5
COC(=O)C[C@H]1CC[C@@H]2[C@@H](COc3ccc(NC(=O)c4ccccc4)cc3C(=O)N2C)O1	i	i	i	nt	i	i
O=C(c1ccco1)N1CCN(C2CN(C3CCCCC3)S(=O)(=O)C2)CC1 (stereo not given)	i	i	i	nt	3.9	i
O=C1C2CCCN2C(c2ccccc2F)N1c1ccc(Cl)cc1 (stereo not given)	i	i	i	i	i	i
C[C@H](NC(=O)[C@H](Cc1ccccc1)n1c(=O)[nH]c2ccccc2c1=O)C(=O)N1CCC(C(=O)O)CC1	i	i	i	4.9	i	i
CCc1ccc(Nc2nc(C)cc(C)n2)cc1	i	i	i	i	i	10.7
Cc1c(Br)c(C(=O)N2CCc3ccccc32)nn1C	i	i	i	4.4	i	i
N#CCCN/N=C(/Cc1nc2ccccc2[nH]1)c1cccc(Cl)c1	i	1.3	i	i	i	i
CC(=O)Nc1ccccc1P(=O)(c1ccccc1)c1ccccc1OC(C)=O (stereo not given)	i	i	i	4.5	i	i
CC1Oc2ccccc2C(=O)N(CC(=O)c2ccc3c(c2)OCCO3)C1=O (stereo not given)	i	i	i	i	i	i
CC(=O)Nc1ccc(N=Cc2c(O)c3ccccc3oc2=O)cc1	i	i	i	i	i	i
CCOc1ccc(/C=C2\NCCc3cc(OCC)c(OCC)cc32)cc1OCC	i	i	i	nt	i	i
O=C(Nc1nc(-c2cccs2)cs1)c1ccco1	i	i	i	i	4.1	10.8
COc1cccc(C(=O)NN=C2CCCC2)c1	i	i	i	i	4.5	11
COc1ccc(C2c3ccc4ccccc4c3Oc3ncn(CCCO)c(=N)c32)cc1OC (stereo not given)	i	i	i	4.8	i	i
Cc1[nH]n(-c2ccccc2)c(=O)c1N=Nc1c(Cl)cccc1Cl	nt	nt	nt	i	nt	nt
SMILES	hcDAF12 agonist	ssDAF12 agonist	SMARCA2 activ	DAX1 inh-1	DAX1 inh-2	hgDAF12 agonist
CCOC(OCC)c1cc2ccccc2cn1	i	2.2	i	i	i	i
Nc1c(-c2ccccc2)cnn1-c1ccc(C(=O)O)cc1	i	i	i	i	i	12.3
Cc1oc(=O)c(NC(=O)c2ccccc2)cc1C(N)=O	i	i	i	nt	i	i
COc1cccc(CNC(=O)CCCN2C(=O)COc3ccc(C)cc32)c1OC	i	i	i	nt	i	i
COc1ccc(C(=O)N2CCC[C@@H]2C(=O)N2CCC[C@@H]2C(=O)NCc2ccccc2)cc1F	i	i	i	nt	i	i
COc1ccc(N2C(=O)C(CC(N)=O)N(NC(=O)CCc3ccccc3)C2=O)cc1 (stereo not given)	i	i	i	5.9	i	i
CCOC(=O)N1CCN(C(=O)c2cc(COc3ccc(Cl)cc3OC)on2)CC1	i	i	i	i	i	i
COc1ccccc1CNC(=O)CSc1ccccc1	i	i	i	i	i	11
O=C(NCCc1ccccc1)c1ccccc1NC(=O)C1CCCO1 (stereo not given)	5.6	i	i	i	4.3	11
CCn1nccc1C(=O)Nc1ccc(Cl)cn1	i	i	i	i	i	i
O=C(Cc1ccc(NC(=O)C2CCN(C(=O)C3CCCC3)CC2)cc1)Nc1cccc(C(=O)N2CCCC2)c1	i	i	i	nt	i	i
Oc1ccc(-c2[nH]ncc2-c2ccc(Br)cc2)c(O)c1	i	i	i	6.4	i	i
O=C(NCCc1c[nH]c2ccccc12)c1cc([N+](=O)[O-])cc([N+](=O)[O-])c1	i	0.9	i	i	i	i
CC(=O)Nc1cccc(NC(=O)Nc2ccc(F)cc2F)c1	i	1.3	i	i	i	i
CCOC(=O)c1cnc(SCC(=O)c2ccc(C)cc2)nc1N	i	i	i	i	i	i
NC(=O)c1ccc(Cn2c(C(=O)c3cc(Cl)c(N)c(Cl)c3)c3ccccc3[n+]2[O-])cc1	i	i	i	i	i	i
Oc1ccc(N=Nc2c(O)ccc3ccccc23)cc1	i	i	i	i	i	i
NC(=O)c1ncc(C(F)(F)F)cc1Cl	i	i	i	i	i	i
O=C(NCCc1ccccc1)c1[nH]c(C(F)(F)F)nc1-c1ccccc1	i	1.2	i	nt	i	i
COc1ccc(NC(=O)CCCn2c(=O)oc3ccccc32)cc1Cl	6.4	i	7.8	i	i	i
C[C@@H]1COc2cc(Br)ccc2S(=O)(=O)N1Cc1cn(Cc2ccc(Cl)cc2)nn1	i	i	i	nt	i	i
COCc1cc(=O)n2c([nH]c3ccccc32)c1C#N	i	1.2	i	i	i	i
Nc1ccc(-c2nnc(-c3ccc(N)cc3)o2)cc1	i	i	i	4.4	i	i
CCc1cccc(C)c1NC(=O)CSc1nc2ccncc2[nH]1	i	i	i	i	i	i
Cc1ccc(-n2c(=O)c3ccccc3n(CC(=O)NCc3ccco3)c2=O)cc1	i	i	i	i	i	i
C#CCN1C(=O)[C@]2(OCCC=C[C@H]2C)c2cc(OC)ccc21	i	i	i	nt	i	i
O=C1c2ccccc2C(=O)C1c1ccccn1	i	i	i	i	i	i
CC(=O)CC[C@H]1CC[C@]2(CCCN(C(=O)C3CCCCC3)C2)O1	i	i	i	nt	i	i
